Several values for one entry are separate records, joined by “and”; a condition that tells them apart may be missing. Identical values can stand only once. Records with an inconclusive call do not appear. Where a structure was tested more than once in an assay, its records may differ in their call. Activity calls are given as the source filed them. Rule for the calls: active = hit-call score of the fitted dose curve at least 0.9, where 1 is the maximum; inconclusive = response in the unintended direction; inactive = score below 0.9.
test system: not listed separately; test: ATG_XTT_Cytotoxicity: Cytotoxicity Assessment in the Attagene TRANS-FACTORIAL HepG2 Assay (AID 2283584);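 for AC50: XTT signal for cell number as viability in transfected HepG2 cells; cells exposed to compound for 24 h before reading; active means loss of viability signal versus DMSO baseline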
Summary of the method: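 HepG2 cells transiently transfected with GAL4-UAS multiple reporter units, dosed 24 h; cytotoxicity read by XTT as loss of signal versus DMSO baseline.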

| Compound | outcome | AC50 |
| --- | --- | --- |
| CCOc1ccc(N)cc1 | inactive |  |
| O=c1oc2ccccc2c(O)c1C(CC(O)c1ccc(-c2ccc(Br)cc2)cc1)c1ccccc1 (stereo unspecified) | inactive |  |
| CCNc1nc(NCC)nc(SC)n1 | inactive |  |
| CC(C)[C@@H](Nc1ccc(C(F)(F)F)cc1Cl)C(=O)OC(C#N)c1cccc(Oc2ccccc2)c1 (stereo partly specified) | inactive |  |
| CC(C)CC(C)(c1ccc(O)cc1)c1ccc(O)cc1 |  | 25.9 µM (active) |
| N#CS | inactive |  |
| CCN(CC)C(=O)C(Cl)=C(C)OP(=O)(OC)OC | inactive |  |
| Cl[C@H]1OCCO[C@@H]1Cl | inactive |  |
| C=CCCl | inactive |  |
| O=C(CBr)c1ccc(O)cc1 | inactive |  |
| Oc1ccc(Cc2ccc(O)cc2)cc1 | inactive |  |
| O=S1OC[C@@H]2[C@H](CO1)[C@]1(Cl)C(Cl)=C(Cl)[C@@]2(Cl)C1(Cl)Cl (stereo partly specified) | inactive |  |
| O=C(NC(=O)c1c(F)cccc1F)Nc1cc(Cl)c(OC(F)(F)C(F)C(F)(F)F)cc1Cl (stereo unspecified) | inactive |  |
| Nc1cccnc1 | inactive |  |
| CCCCCCCCCCCCCl | inactive |  |
| CCOC(=O)OC1=C(c2cc(C)ccc2C)C(=O)NC12CCC(OC)CC2 (stereo unspecified) | inactive |  |
| CS(=O)(=O)c1ccc(C(=O)C2C(=O)CCCC2=O)c(Cl)c1COCC(F)(F)F | inactive |  |
| Cc1cc(-c2cc(C)c(N)c(C)c2)cc(C)c1N | inactive |  |

| Compound | outcome | AC50 |
| --- | --- | --- |
| N#CCC#N | inactive |  |
| O=C(O)CC(O)(CC(=O)O)C(=O)O | inactive |  |
| O=NN1CCOCC1 | inactive |  |
| CCCCCCCCBr | inactive |  |
| COP(=S)(OC)Oc1cc(Cl)c(I)cc1Cl |  | 157 µM (active) |
| CCOc1cc(C=O)ccc1O | inactive |  |
| C#C[C@]1(O)CC[C@H]2[C@@H]3CCC4=CC(=O)CC[C@]4(C)[C@H]3CC[C@@]21C | inactive |  |
| CCOP(=O)(OCC)OC(=CCl)c1ccc(Cl)cc1Cl | inactive |  |
| CC(=O)CN(CC(C)=O)N=O | inactive |  |
| C=CC(=O)OCC(COC(=O)C=C)(COC(=O)C=C)COC(=O)C=C |  | 73.8 µM (active) |
| Nc1ccc(-c2ccccc2)cc1 | inactive |  |
| CCOP(=S)(OCC)O/N=C(\C#N)c1ccccc1 | inactive |  |
| C=C(C)[C@@H]1CC=C(C=O)CC1 | inactive |  |
| C=CCc1ccccc1O | inactive |  |
| O=CCCl | inactive |  |
| O=[N+]([O-])c1cccc2ccccc12 | inactive |  |
| Cc1cc(C(F)(C(F)(F)F)C(F)(F)F)ccc1NC(=O)c1cccc(I)c1C(=O)NC(C)(C)CS(C)(=O)=O | inactive |  |

molecular target: Cellular tumor antigen p53 (Homo sapiens) (UniProt P04637); test: TOX21_p53_BLA_p2_ratio: Tox21 HCT-116 p53 Agonism Beta-lactamase Assay, Ratio, Phase 2 (AID 2283592)
Summary of the method: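 First, HCT116 reporter cells settle for 5 h at 37C. Next, DMSO compound solutions are pinned in (217-fold dilution) and left 16 h. Finally, CCF4-AM substrate is loaded 2 h at room temperature and the 460/530 nm ratio read.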

Cellular tumor antigen p53 (Homo sapiens), sequence (P04637 whole entry, looked up): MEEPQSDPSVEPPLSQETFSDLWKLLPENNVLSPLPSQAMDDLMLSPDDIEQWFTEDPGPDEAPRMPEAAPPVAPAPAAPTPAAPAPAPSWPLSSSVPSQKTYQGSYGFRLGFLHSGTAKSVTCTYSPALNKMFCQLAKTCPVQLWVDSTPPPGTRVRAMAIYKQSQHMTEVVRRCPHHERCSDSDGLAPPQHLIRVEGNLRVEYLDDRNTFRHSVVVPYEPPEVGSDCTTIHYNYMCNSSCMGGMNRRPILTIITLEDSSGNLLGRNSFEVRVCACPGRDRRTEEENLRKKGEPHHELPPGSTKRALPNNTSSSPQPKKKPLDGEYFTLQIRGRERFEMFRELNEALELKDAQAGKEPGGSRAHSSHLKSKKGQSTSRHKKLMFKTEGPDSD

| Compound | outcome | AC50 |
| --- | --- | --- |
| CCOc1ccc(N)cc1 | inactive |  |
| O=c1oc2ccccc2c(O)c1C(CC(O)c1ccc(-c2ccc(Br)cc2)cc1)c1ccccc1 (stereo unspecified) | inactive |  |
| CCNc1nc(NCC)nc(SC)n1 | inactive |  |
| CC(C)[C@@H](Nc1ccc(C(F)(F)F)cc1Cl)C(=O)OC(C#N)c1cccc(Oc2ccccc2)c1 (stereo partly specified) | inactive |  |
| CC(C)CC(C)(c1ccc(O)cc1)c1ccc(O)cc1 |  | 41.7 µM (active) and 71.7 µM (active) |
| N#CS | inactive |  |
| CCN(CC)C(=O)C(Cl)=C(C)OP(=O)(OC)OC | inactive |  |
| Cl[C@H]1OCCO[C@@H]1Cl | inactive |  |
| C=CCCl | inactive |  |
| O=C(CBr)c1ccc(O)cc1 | inactive |  |
| Oc1ccc(Cc2ccc(O)cc2)cc1 | inactive |  |
| O=S1OC[C@@H]2[C@H](CO1)[C@]1(Cl)C(Cl)=C(Cl)[C@@]2(Cl)C1(Cl)Cl (stereo partly specified) | inactive |  |
| O=C(NC(=O)c1c(F)cccc1F)Nc1cc(Cl)c(OC(F)(F)C(F)C(F)(F)F)cc1Cl (stereo unspecified) | inactive |  |
| Nc1cccnc1 | inactive |  |
| CCCCCCCCCCCCCl | inactive |  |
| CCOC(=O)OC1=C(c2cc(C)ccc2C)C(=O)NC12CCC(OC)CC2 (stereo unspecified) |  | 46.1 µM (active) |
| CS(=O)(=O)c1ccc(C(=O)C2C(=O)CCCC2=O)c(Cl)c1COCC(F)(F)F | inactive |  |
| Cc1cc(-c2cc(C)c(N)c(C)c2)cc(C)c1N | inactive |  |

| Compound | outcome | AC50 |
| --- | --- | --- |
| N#CCC#N | inactive |  |
| O=C(O)CC(O)(CC(=O)O)C(=O)O | inactive |  |
| O=NN1CCOCC1 | inactive |  |
| CCCCCCCCBr | inactive |  |
| COP(=S)(OC)Oc1cc(Cl)c(I)cc1Cl |  | 73.9 µM (active) |
| CCOc1cc(C=O)ccc1O | inactive |  |
| C#C[C@]1(O)CC[C@H]2[C@@H]3CCC4=CC(=O)CC[C@]4(C)[C@H]3CC[C@@]21C | inactive |  |
| CCOP(=O)(OCC)OC(=CCl)c1ccc(Cl)cc1Cl | inactive |  |
| CC(=O)CN(CC(C)=O)N=O | inactive |  |
| C=CC(=O)OCC(COC(=O)C=C)(COC(=O)C=C)COC(=O)C=C | inactive |  |
| Nc1ccc(-c2ccccc2)cc1 | inactive |  |
| CCOP(=S)(OCC)O/N=C(\C#N)c1ccccc1 | inactive |  |
| C=C(C)[C@@H]1CC=C(C=O)CC1 | inactive |  |
| C=CCc1ccccc1O | inactive |  |
| O=CCCl | inactive |  |
| O=[N+]([O-])c1cccc2ccccc12 | inactive |  |
| Cc1cc(C(F)(C(F)(F)F)C(F)(F)F)ccc1NC(=O)c1cccc(I)c1C(=O)NC(C)(C)CS(C)(=O)=O | inactive |  |

test system: not listed separately; test: TOX21_p53_BLA_p3_viability: Viability Assessment in the Tox21 HCT-116 p53 Agonism Beta-lactamase Assay, Phase 3 (AID 2283593);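 note: cells exposed to compound for 16 h before reading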
Summary of the method: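 HCT-116 cells (4000/well) rested 5 h at 37C, then got DMSO compounds by pin tool (217-fold dilution) for 16 h at 37C, 5% CO2. After the bla read, CellTiter-Glo was added and luminescence read at 30 min, room temperature.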

| Compound | outcome | AC50 |
| --- | --- | --- |
| CCOc1ccc(N)cc1 | inactive |  |
| O=c1oc2ccccc2c(O)c1C(CC(O)c1ccc(-c2ccc(Br)cc2)cc1)c1ccccc1 (stereo unspecified) | inactive | 15.2 µM (active) |
| CCNc1nc(NCC)nc(SC)n1 | inactive |  |
| CC(C)[C@@H](Nc1ccc(C(F)(F)F)cc1Cl)C(=O)OC(C#N)c1cccc(Oc2ccccc2)c1 (stereo partly specified) | inactive |  |
| CC(C)CC(C)(c1ccc(O)cc1)c1ccc(O)cc1 |  | 57.9 µM (active) and 73.5 µM (active) |
| N#CS | inactive |  |
| CCN(CC)C(=O)C(Cl)=C(C)OP(=O)(OC)OC | inactive |  |
| Cl[C@H]1OCCO[C@@H]1Cl | inactive |  |
| C=CCCl | inactive |  |
| O=C(CBr)c1ccc(O)cc1 | inactive |  |
| O=S1OC[C@@H]2[C@H](CO1)[C@]1(Cl)C(Cl)=C(Cl)[C@@]2(Cl)C1(Cl)Cl (stereo partly specified) |  | 84.1 µM (active) |
| O=C(NC(=O)c1c(F)cccc1F)Nc1cc(Cl)c(OC(F)(F)C(F)C(F)(F)F)cc1Cl (stereo unspecified) | inactive |  |
| Nc1cccnc1 | inactive |  |
| CCCCCCCCCCCCCl | inactive |  |
| CCOC(=O)OC1=C(c2cc(C)ccc2C)C(=O)NC12CCC(OC)CC2 (stereo unspecified) | inactive |  |
| Cc1cc(-c2cc(C)c(N)c(C)c2)cc(C)c1N | inactive |  |
| O=C(O)CC(O)(CC(=O)O)C(=O)O | inactive |  |
| O=NN1CCOCC1 | inactive |  |
| COP(=S)(OC)Oc1cc(Cl)c(I)cc1Cl | inactive |  |
| CCOc1cc(C=O)ccc1O | inactive |  |
| C#C[C@]1(O)CC[C@H]2[C@@H]3CCC4=CC(=O)CC[C@]4(C)[C@H]3CC[C@@]21C | inactive |  |
| CCOP(=O)(OCC)OC(=CCl)c1ccc(Cl)cc1Cl | inactive |  |
| CC(=O)CN(CC(C)=O)N=O | inactive |  |
| C=CC(=O)OCC(COC(=O)C=C)(COC(=O)C=C)COC(=O)C=C |  | 57.9 µM (active) |
| Nc1ccc(-c2ccccc2)cc1 | inactive |  |
| C=C(C)[C@@H]1CC=C(C=O)CC1 | inactive |  |
| C=CCc1ccccc1O | inactive |  |
| O=CCCl | inactive |  |
| O=[N+]([O-])c1cccc2ccccc12 | inactive |  |
| Cc1cc(C(F)(C(F)(F)F)C(F)(F)F)ccc1NC(=O)c1cccc(I)c1C(=O)NC(C)(C)CS(C)(=O)=O | inactive |  |

Source: PubChem BioAssay (EPA / NIEHS)
